Assay results published in PubChem BioAssay AID504845 (National Center for Advancing Translational Sciences (NCATS), 2011).
Hit rate of the full screen: of about 390,000 compounds, about 150 (0.038%) were called active. Roughly 3% stayed inconclusive and do not appear here. The call rests on the fitted dose curve; in most records, active means well fitted inhibition curve with a large enough effect; inconclusive means small, poorly fitted or top-dose-only effect; inactive means no such curve, though single readings can be large or run the other way. What follows is part of a selection rich in actives, with near analogues and random picks from the rest.

molecular target: Regulator of G-protein signaling 4 (Homo sapiens) (UniProt P49798); experiment: Inhibitors of Regulator of G Protein Signaling (RGS) 4: qHTS; conditions: Transcreener GDP fluorescence polarization, RGS4-accelerated GTP hydrolysis; series mostly up to 114 µM; activity change, negative = inhibition: at the top concentration; further: nearly all actives have a fitted effect of over 75% in size
Sequence (P49798 whole entry, looked up, the tested form may be a part): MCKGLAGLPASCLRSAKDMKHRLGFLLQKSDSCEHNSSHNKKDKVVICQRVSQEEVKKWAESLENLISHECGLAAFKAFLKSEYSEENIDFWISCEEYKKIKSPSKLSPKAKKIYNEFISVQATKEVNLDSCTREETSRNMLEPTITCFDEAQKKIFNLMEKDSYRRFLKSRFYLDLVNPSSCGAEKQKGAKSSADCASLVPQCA
From the text: G-protein-coupled receptors (GPCRs) are well-established targets for drug discovery and development. Members of the "regulator of G-protein signaling" (RGS)-protein superfamily have recently emerged as critical modulators of specific GPCR signaling pathways. […] Combining specific RGS domain inhibitors with existing GPCR agonists should potentiate cellular responses and could also increase the specificity of action of existing therapeutics. Small molecule modulators of RGS domain activity should also have clinical utility in inhibiting or potentiating the actions of endogenous GPCR agonists. In particular, the diversity of RGS proteins with highly localized and dynamically regulated distributions in the human brain makes this family of proteins attractive targets for pharmacotherapy of central nervous system (CNS) disorders such as Parkinson's disease, schizophrenia, and anxiety.
This assay was used to screen the NIH Molecular Libraries Small Molecule Repository (MLSMR) in order to identify a small molecule that inhibits RGS4.
NIH Chemical Genomics Center [NCGC]
NIH Molecular Libraries Probe Centers Network [MLPCN]
Assay Submitter (PI): David Siderovski, University of North Carolina Chapel Hill (School of Medicine)
Two microliters of 500nM (2x working concentration) is dispensed into black medium-binding solid-bottom Kalypsys plates. Then with the Kalypsys pintool 23nl of control and compounds are transferred; the control compound is […] CCG-4986 (working concentration). After a 10 minute incubation at room temperature 2ul of antibody is added with the Kalypsys dispenser; (-)RGS4/Transcreener GDP solution in columns 3 and 4 which consisted of 10nM (2x working concentration) Alexa633, 20uM GTP, and 20 ug/ml GDP antibody and (+)RGS4/Transcreener GDP solution in columns 1,2, and 5 to 48 which consists of 900nM RGS4 (2x working concentration), 10nM Alexa633, 20 ug/ml GDP antibody. The plate is centrifuged at 1000 RPM for 15 seconds to remove any possible bubbles and then incubated for 5 minutes at ambient room temperature. An initial fluorescent polarization read (620 nm/688 nm) is performed on the Envision before the plate is incubated for 90 minutes at 30 deg C at a relative humidity of 80%. The plate is once more centrifuged at 1000 RPM for 15 seconds and another Envision fluorescent polarization (620 nm/688 nm) read is carried out.
On the % scale 0 is the no-effect control and ±100 the full control effect; potency means the concentration at half of the fitted maximal effect.

Activity change, negative = inhibition, inactive:
O=C(CSc1nccn1-c1ccc(F)cc1)Nc1cccc2ccccc12 -5.41%
Cc1c(-c2nc(-c3ccc4c(c3)OCO4)no2)nnn1-c1ccc(Br)cc1F -24.4%
CCS(=O)(=O)N(C)[C@@H]1c2cc(C#N)ccc2OC(C)(C)[C@H]1O -117% [at 56.9 µM]
Cc1ccc(Cl)cc1N1CCN(S(=O)(=O)c2cc3[nH]c(=O)c(=O)[nH]c3cc2C)CC1 -20%
CC1CCCCN1S(=O)(=O)c1ccc(F)c(C(=O)Nc2ccccc2C(F)(F)F)c1 (stereo not drawn) 4.05%
CCN(C(=O)Cn1c(=O)nc(-c2ccccc2)c2cc(Cl)ccc21)c1cccc(C)c1 -11.5%
C/C=C1\C2C=C(C)CC1(N)c1ccc(=O)[nH]c1C2 (stereo not drawn) 320% [at 56.9 µM]
O=C1C[C@@H](c2ccc3ccccc3c2)N1S(=O)(=O)c1ccccc1[N+](=O)[O-] 3.68%
Cc1ccccc1C(=O)N(Cc1ccc(N(C)C)cc1)CC1CCCO1 (stereo not drawn) 8.38%
CCOc1ccc(NC(=O)CSc2nnc3c(n2)[nH]c2ccc(S(=O)(=O)N4CCOCC4)cc23)cc1 0.0899%
COc1ccccc1N1CCN(C[C@@H]2CN3C(=O)N(C)c4ccccc4C3=N2)CC1 -600% [at 56.9 µM, above what the read-out allows, likely interference]
COc1ccc(OC)c(NC(=O)CSC2=Nc3ccccc3C3=NC(CC(=O)NCc4ccc(F)cc4)C(=O)N23)c1 (stereo not drawn) 5.73%
O=S(=O)(c1ccc2nc(N3CCN(c4cccc(Cl)c4)CC3)ccc2c1)N1CCCCC1 -18.5%
COc1ccc(CC(=O)NCCc2sc3nc(-c4ccc(OC)cc4)nn3c2C)cc1 23.7%
O=C(COc1ccc(Cl)cc1)Nc1ccc(-c2nc3cc(Cl)ccc3o2)c(O)c1 -9.26%
Cn1c(C(=O)N2CCC(C(=O)N3CCN(c4ccccc4)CC3)CC2)cc2sccc21 8.86%
COc1ccc(OC)c(-n2nnc(-c3nc(-c4cc(OC)c(OC)c(OC)c4)no3)c2C)c1 -26.9%
Cc1cccc(NC(=O)CSc2ncc(-c3ccccc3)[nH]2)c1C 12.9%
COc1ccc(C)cc1NC(=O)CCc1c(C)nn(-c2ccc(N3CCOCC3)nn2)c1C -16%
O=S(=O)(Nc1cccc2cccnc12)c1cccc2cccnc12 9.93%
COc1ccc(-c2noc(CSc3nnc(-c4ccccc4)n3-c3ccc(F)cc3)n2)c(OC)c1 -3.78%
O=C(c1ccc2c(c1)N(Cc1ccccc1)C(=O)c1ccccc1S2(=O)=O)N1CCC(Cc2ccccc2)CC1 8.32%
O=C(Cn1nc(Cc2cccnc2)c2ccccc2c1=O)N1CCN(c2ccccc2F)CC1 15%
Cc1ccc(SCC(CC(C)C)N2CCN(CCc3ccccc3)CCC2=O)cc1 (stereo not drawn) 22%
CCn1cc(C(=O)NCCc2ccccc2)c(=O)c2cc(S(=O)(=O)N3CCCCCC3)ccc21 0.892%
CC(C)[C@H]1CC[C@@H](C)C[C@H]1O -127% [at 56.9 µM]
CCOc1ccccc1CNC(=O)Nc1cn(CC(C)C)c(=O)c2ccccc12 5.51%
Nc1ncnc2c1ncn2C1CC(O)C(CO)O1 (stereo not drawn) -180% [at 56.9 µM]
C#CCCCCCCCCCCCCCCCC(=O)O -583% [at 56.9 µM, above what the read-out allows, likely interference]
O=C(NCc1ccccc1)c1cccc(NC(=O)N2CCSc3ncccc32)c1 16.8%
COc1cc(OC)cc(C(=O)Nc2c(C(=O)Nc3ccc(F)cc3)oc3ccccc23)c1 8%
Cc1ccc(-c2nn(CC(C)(C)C)c3ncnc(N)c23)cc1 117% [at 56.9 µM]
Cc1ccc(Cn2c(C)c3cnn(CC(=O)NCc4ccccc4)c(=O)c3c2C)cc1 -1.73%
COCCNC(=O)c1cc(-c2cccc(Cl)c2)on1 -16%
CCn1c2ccccc2c2cc(NC(=O)COc3ccc(C)cc3C)ccc21 19.8%
CCN(CC)CCNC(=O)c1cc2c(=O)oc3ccc(C)cc3c2s1 -2.06%
CSc1ccc(CCNC(=O)c2cc(C)nc3c2c(C)nn3-c2cccc(F)c2)cc1 -41%
COc1ccc(CN(Cc2ccccc2)C(=O)c2ccc(O)cc2)cc1COc1ccc(NC(C)=O)cc1 17.2%
COc1ccccc1-c1nnc(SCC(N)=O)o1 11.9%
CCc1ccc(NC(=O)CSc2nc3c([nH]c4ccccc43)c(=O)n2-c2cccc(OC)c2)cc1 0.52%
Cc1ccccc1CSc1nc2c([nH]c3ccccc32)c(=O)n1C 4.27%
CSc1ccccc1N1CCN(CCCCCC(=O)NC2CCCc3ccccc32)CC1 (stereo not drawn) 17.9% [at 56.9 µM]
COc1ccc(OC)c(-n2nnc3c(sc4nc(C)c(Br)c(C)c43)c2=O)c1 15.3%
O=C(O)c1ccc2c(c1)N(Cc1ccc(F)cc1)C(=O)c1ccccc1S2=O (stereo not drawn) 11.3%
CCOc1ccc(Nc2c(S(=O)(=O)c3ccccc3)cnc3ccccc23)cc1 21.6%
Cc1cc(OC(C)C(=O)Nc2sc3c(c2C(N)=O)CCCC3)ccc1Cl (stereo not drawn) -10.8%
CCCN1CCN(CCCNC(=O)c2ccc3nc(Cc4ccccc4)oc3c2)CC1 18.4%
CCOc1ccccc1NC(=O)Cn1c(=O)n(-c2cccc(C)c2)c(=O)c2c1c1cc(OC)ccc1n2C 6.5%
CSc1nc(Nc2ccc(F)cc2)cc(-c2ccccc2)n1 5.75%
O=C(Nc1ccccc1)N[C@H]1C[C@H](C(=O)O)Nc2cc(Cl)cc(Cl)c21 -585% [at 56.9 µM, above what the read-out allows, likely interference]
CCCCCCCCCCCC(=O)O -7.58%
Cc1cccc(CCNC(=O)c2ccc3c(c2)nc2n3CCC(C)C2)c1 (stereo not drawn) -14.1%
Cc1cc(OCC(=O)Nc2ncn[nH]2)c(C)c(C)c1Br -27.4%
COc1cc(OC)cc(C(=O)Nc2ccc3nc(Nc4cccc(C(F)(F)F)c4)cc(C)c3c2)c1 -2.35%
Cc1ccc(N(C)C(=O)C2CCN(S(=O)(=O)c3ccc4c(c3)CCCN4C(=O)C3CCC3)CC2)cc1 -18.2%
COc1cccc(CN2CCc3nc(SCC(=O)Nc4ccccc4)[nH]c(=O)c3C2)c1 33.7%
COC(=O)c1ccccc1NC(=O)Cn1c(=O)n(-c2cccc(C(F)(F)F)c2)c(=O)c2c(C)c(C)sc21 21.6%
OCCNc1ncnc2oc(-c3ccco3)c(-c3ccco3)c12 -28.3%
Cc1ccc(CCNC(=O)C2CCN(c3nnc(-n4cccc4CNc4ccc(C)cc4)s3)CC2)cc1 29.4%
Cc1csc(-c2nc3ccccc3n2C)n1 -622% [at 56.9 µM, above what the read-out allows, likely interference]
O=C(CSCc1cnn(-c2ccccc2)c1-n1cccc1)NCc1ccccc1Br -25%
CN1C(=O)c2[nH]nc(-c3ccc(F)cc3)c2C1c1ccccn1 (stereo not drawn) 0.713%

Potency, active:
CCCCC/C=C\CC1OC1CCCCCCCC(=O)O (stereo not drawn) 37.7 µM
